Laboratory results taken from PubChem BioAssay (NCI).
Compounds without any hit were thinned out: in the full panel of roughly 79,000, 15% have a hit. No stated cut-off is given here; in the data, active means growth inhibition above about 70%; inactive means the rest.

Columns and labels:
[1] = NCI Yeast Anticancer Drug Screen. Data for the rad50 strain (AID 155);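 further: 0% = growth of vehicle-only cultures of the same strain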; conditions: S. cerevisiae rad50 strain growth inhibition; at 50.0 µM; hits give high values
How it was run: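 A DNA repair-deficient yeast mutant serves as the test organism; compound-induced growth inhibition is calculated against vehicle-treated cells.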

[2] = NCI Yeast Anticancer Drug Screen. Data for the mec2-1 strain (AID 157); conditions: S. cerevisiae mec2-1 strain, at 50.0 µM, hits give high values
How it was run: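 Readout is yeast growth inhibition, normalised to vehicle-treated controls, in the mec2-1 strain exposed to compound.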

[3] = NCI Yeast Anticancer Drug Screen. Data for the sgs1 mgt1 strain (AID 161);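 further: 0% = growth of cultures given vehicle only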; conditions: S. cerevisiae sgs1 mgt1 strain, at 50.0 µM, hits give high values
How it was run: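 This yeast growth screen uses a strain with defined DNA-repair lesions; compound-treated growth is compared with vehicle-treated growth.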

[4] = NCI Yeast Anticancer Drug Screen. Data for the cln2 rad14 strain (AID 165);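 further: 0% = growth equal to vehicle treated cultures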; conditions: S. cerevisiae cln2 rad14 strain, at 50.0 µM, hits give high values
How it was run: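 Relative to vehicle controls, growth inhibition of compound-treated cln2 rad14 yeast was recorded.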

[5] = NCI Yeast Anticancer Drug Screen. Data for the bub3 strain (AID 167); conditions: S. cerevisiae bub3 mutant strain, at 50.0 µM, hits give high values
How it was run: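 Inhibition values come from growth of compound-treated mutant yeast normalised to vehicle-treated controls.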

[6] = NCI Yeast Anticancer Drug Screen. Data for the mlh1 rad18 strain (AID 175); conditions: S. cerevisiae mlh1 rad18 strain growth inhibition; at 50.0 µM; hits give high values
How it was run: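 Test agents were incubated with a yeast strain of defined genotype (DNA damage repair defect). Inhibition of growth was derived by comparison with vehicle-exposed cultures.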

Measured: growth inhibition

Cc1cc2c(C)[nH]nc2c(C(=O)O)c1C
inactive: [1] 6.85% | [2] -5.15% | [3] 6.35% | [4] 11.1% | [5] 3.2% | [6] 19.4%

COc1ccc(CC2OC(C)CC(C)(C)O2)cc1 (stereo unspecified)
inactive: [1] 38.2% | [2] -12.2% | [3] 4.75% | [4] -55.8% | [5] -4.5% | [6] 37.2%

C=CCN1C(=O)C/C(=C2/CCC(=O)N2CC=C)C1=O
inactive: [1] -11.1% | [2] -27.4% | [3] -16% | [4] 3.6% | [5] 1.8% | [6] -9.8%

CC1(C)O[C@H]2[C@H](O)C[C@](O)(CO)C[C@H]2O1
inactive: [1] 1.3% | [2] 3.85% | [3] -0.65% | [4] -27.6% | [5] -9.25% | [6] 1.25%

CCN(CC)C(=O)CNC(=O)C(c1ccccc1)c1ccccc1
inactive: [1] 4.25% | [2] -6.2% | [3] 1.4% | [4] -9.7% | [5] 6.35% | [6] -8.05%

COc1ccc2c(C)[n+]3ccc4cc(OC)c(OC)cc4c3cc2c1 (tested in a mixture with another compound)
inactive: [1] 21.5% | [2] 12.4% | [3] 22.9% | [4] -6.7% | [5] 22.5% | [6] 32.8%

CCN(CC)CC(O)Cn1cnc2c(SC)ncnc21 (stereo unspecified)
inactive: [1] -0.75% | [2] 0.6% | [3] -2.95% | [4] 5.5% | [5] 4.5% | [6] -1.9%

Oc1ccc2ccccc2c1C=NCc1c(O)ccc2ccccc12
inactive: [1] 3.5% | [2] -1.7% | [3] -11.2% | [4] -39.2% | [5] -43.6% | [6] 8.75%

N#Cc1c(-c2ccccc2)c[nH]c1/N=C/N
inactive: [1] -17.6% | [2] -16.8% | [3] -9.75% | [4] -10.4% | [5] -10.2% | [6] -6.5%

NNC1=Nc2ccc(Cl)cc2C(=S)N2CSCC12 (stereo unspecified)
inactive: [1] -1.05% | [2] -3.1% | [3] -11.7% | [4] -11.8% | [5] -8.95% | [6] 9.25%

COS(=O)(=O)Cc1ccccc1
inactive: [1] -21.6% | [2] -15% | [3] -16.8% | [4] -19.2% | [5] -12.3% | [6] 8.45%

Nc1ncnc2c1cnn2-c1ccc(Cl)cc1
inactive: [1] 42% | [2] 9.15% | [3] 62.6% | [4] -7.2% | [5] 23.8% | [6] 48%

CC(C(=O)c1ccc(Cl)cc1)/C(=N/NC(=O)NN)C(=O)Nc1cccc(C(F)(F)F)c1 (stereo unspecified)
inactive: [1] -8.45% | [2] -16.6% | [3] -58.5% | [4] -56% | [5] 18.6% | [6] -6.95%

Cc1nc(=O)n2c(c1C(=O)Nc1ccc(Cl)cc1)NCC2
inactive: [1] 3.75% | [2] -3.35% | [3] 0.1% | [4] -37.9% | [5] 2.35% | [6] 14.8%

CC[N+](C)(CC)C(Cc1ccccc1)c1ccccc1 (stereo unspecified)
inactive: [1] 1% | [2] 8.8% | [3] 24.6% | [4] 23% | [5] -5.8% | [6] 4.3%

NC(=S)NNC(=O)CCC(=O)Nc1ccccc1Cl
inactive: [1] -0.15% | [2] -2.3% | [3] -11.8% | [4] 37.2% | [5] -3.95% | [6] 6.65%

NC(=O)CC(N)C(=O)OCc1ccc([N+](=O)[O-])cc1 (stereo unspecified)
inactive: [1] -12.7% | [2] 0% | [3] -3.45% | [4] -11.2% | [5] -5.95% | [6] -11.3%

CS(=O)c1ccc(/C=C2/C=Cc3ccccc32)cc1 (stereo unspecified)
inactive: [1] 32.8% | [2] 27.3% | [3] 30.5% | [4] 22.1% | [5] 48.7% | [6] 36%

Cc1ccc(S(=O)(=O)N(CCO)CC(C)O)cc1 (stereo unspecified)
inactive: [1] -15.9% | [2] -24.1% | [3] -23.2% | [4] -13% | [5] -24.1% | [6] -26.8%

CCOC(=O)OCCCc1ccccc1
inactive: [1] -8.95% | [2] -2.95% | [3] -8.8% | [4] -15.4% | [5] -7.55% | [6] -6.8%

FC(F)(F)c1cc(NC(=S)SCc2ccc(Cl)cc2)ccc1Cl
inactive: [1] 22.8% | [2] 8.7% | [3] 16.2% | [4] 14.6% | [5] 13.6% | [6] 11.2%
